# Measured values taken from the supplement of paper PMC11219838.
# Legend:
# Conditions in all cases: 60 µM; 5 days; temperature: 20 °C
# [1] = system: Meloidogyne hapla J2; experiment: proportion of mobile M. hapla J2 relative to DMSO control (fraction of DMSO control); higher = more viable, less nematicidal, active = 0.7 or less
# How it was run: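 About 25 M. hapla J2 were added per 96-well well in distilled water, and compound was pinned to 60 µM final (0.6% v/v DMSO). Sealed plates were shaken at 200 rpm for 5 days at 20 °C, then 2 µL 1 M NaOH was added before microscopic mobility scoring. Mobility was divided by the mean of eight DMSO wells on the same plate, and two biological replicates were averaged.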
# [2] = system: Caenorhabditis elegans dauer (daf-2(e1370)); experiment: proportion of mobile C. elegans dauer larvae relative to DMSO control (fraction of DMSO control); higher = more viable, less nematicidal, active = 0.63 or less; extreme values may be limits of the assay
# How it was run: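 Synchronized C. elegans larvae were kept for 48 h at 25 °C on MYOB plates seeded with E. coli OP50 to induce dauer formation, and roughly 20 dauers were transferred into each well of a 96-well plate containing liquid NGM. Compound was pinned in to a final concentration of 60 µM with 0.6% v/v DMSO, and the sealed plates were shaken at 200 rpm for 5 days at 20 °C. The fraction of mobile worms was scored under a dissection microscope against DMSO-only wells and averaged across two biological replicates.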
# [3] = system: Ditylenchus dipsaci; experiment: proportion of mobile D. dipsaci (mixed stage) relative to DMSO control (fraction of DMSO control); higher = more viable, less nematicidal, active = 0.86 or less; extreme values may be limits of the assay
# How it was run: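 D. dipsaci were grown on pea plants in Gamborg B-5 agar and extracted through a filter funnel into water, and about 20 worms were added per 96-well well in distilled water. Compound was pinned to 60 µM final (0.6% v/v DMSO), and sealed plates were shaken at 200 rpm for 5 days at 20 °C. After 2 µL 1 M NaOH was added, mobile worms were scored microscopically. Mobility was expressed relative to DMSO controls and averaged over two biological replicates.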
Compound,proportion of mobile M. hapla J2 [1],proportion of mobile C. elegans dauer larvae [2],proportion of mobile D. dipsaci [3]
O=C(Nc1cccc(-c2noc(COc3ccccc3)n2)c1)c1cccs1,0.847 (inactive),1 (inactive),1 (inactive)
CC(C)(C)c1ccc(-c2noc(COc3ccccc3)n2)cc1,0.776 (inactive),1 (inactive),1 (inactive)
C=CCOc1cccc(-c2nc(-c3cccnc3)no2)c1,1.03 (inactive),1 (inactive),1 (inactive)
COc1cccc(NC(=O)CSc2nnc(-c3ccc(Br)cc3)o2)c1,0.966 (inactive),1 (inactive),1 (inactive)
COc1cccc(-c2nc(-c3ccc(F)cc3)no2)c1,0.862 (inactive),1 (inactive),1 (inactive)
Fc1ccc(-c2noc(COc3ccccc3Cl)n2)cc1,1.03 (inactive),1 (inactive),1 (inactive)
COc1nc(C)ccc1-c1noc(-c2ccc(F)cc2)n1,0.992 (inactive),1 (inactive),1 (inactive)
Clc1ccc(CSc2nnc(-c3ccccc3Cl)o2)cc1,0.888 (inactive),1 (inactive),1 (inactive)
c1ccc(-c2nnc(SCc3nc4ccccc4[nH]3)o2)cc1,1.04 (inactive),1 (inactive),1 (inactive)
Cc1ccc(-c2nnc(SCC(=O)Nc3ccc(F)cc3)o2)cc1,1.04 (inactive),1 (inactive),1 (inactive)
Cc1ccc(OCc2nc(-c3ccc(Br)o3)no2)cc1C,1 (inactive),1 (inactive),1 (inactive)
CC(C)c1ccc(OCc2nc(-c3ccccn3)no2)cc1,1.01 (inactive),1 (inactive),1 (inactive)
Clc1cccc(-c2nc(-c3ccc4c(c3)OCO4)no2)c1,0.943 (inactive),1 (inactive),1 (inactive)
COc1cccc(-c2nnc(SCC(=O)Nc3cccc(C(F)(F)F)c3)o2)c1,1.01 (inactive),1 (inactive),1 (inactive)
COc1ccc(Cl)cc1-c1nnc(SCC(=O)Nc2nccs2)o1,0.826 (inactive),1 (inactive),1 (inactive)
COc1nc(-c2ccc(C)cc2)ccc1-c1noc(-c2ccc(F)cc2)n1,0.925 (inactive),1 (inactive),1 (inactive)
Cc1cc(OCc2nc(-c3cccnc3)no2)cc(C)c1Br,1.05 (inactive),1 (inactive),1 (inactive)

Compound,proportion of mobile M. hapla J2 [1],proportion of mobile C. elegans dauer larvae [2],proportion of mobile D. dipsaci [3]
Cc1ccc(NC(=O)CSc2nnc(-c3ccc(C(C)(C)C)cc3)o2)c(C)c1,0.766 (inactive),1 (inactive),1 (inactive)
Cc1nc(CSc2nnc(-c3ccc(Cl)cc3)o2)cs1,0.947 (inactive),1 (inactive),1 (inactive)
c1coc(-c2nc(-c3cccs3)no2)c1,1.01 (inactive),1 (inactive),1 (inactive)
COc1ccc(-c2noc(COc3ccc(C(C)(C)C)cc3Br)n2)cc1,0.82 (inactive),1 (inactive),1 (inactive)
CCc1nnc(NC(=O)CSc2nnc(-c3ccc(Cl)cc3Cl)o2)s1,0.875 (inactive),1 (inactive),1 (inactive)
Cc1csc(NC(=O)CSc2nnc(-c3cccc(Cl)c3)o2)n1,1.05 (inactive),1 (inactive),1 (inactive)
Ic1ccc(-c2nc(-c3cccnc3)no2)cc1,1.02 (inactive),1 (inactive),1 (inactive)
O=C(CSc1nnc(-c2cccc(Cl)c2)o1)NC1CCCCC1,0.874 (inactive),1 (inactive),1 (inactive)
O=C(CSc1nnc(-c2ccccc2)o1)NC1CCCCC1,1.01 (inactive),1 (inactive),1 (inactive)
O=C(Nc1ccccc1-c1nc(-c2cccnc2)no1)c1cccc(Cl)c1,0.837 (inactive),1 (inactive),1 (inactive)
Cc1ccc(-c2noc(-c3ccco3)n2)s1,1.11 (inactive),0.812 (inactive),1 (inactive)
Cc1ccc(NC(=O)CSc2nnc(-c3ccccc3)o2)cc1C,0.983 (inactive),1 (inactive),1 (inactive)
O=C(CSc1nnc(-c2ccc(Cl)cc2)o1)NC1CC2CCC1C2 (centres undefined),0.693 (active),1 (inactive),1 (inactive)
c1ccc(CSc2nnc(-c3cccnc3)o2)cc1,0.391 (active),1 (inactive),1 (inactive)
COc1ccc(CSc2nnc(-c3ccc(Cl)cc3Cl)o2)cc1,1.01 (inactive),1 (inactive),1 (inactive)
Cc1cc(C)cc(OCc2nc(-c3ccccc3Cl)no2)c1,0.978 (inactive),1 (inactive),1 (inactive)
